DT40 TDP1 no CPT: qHTS for Inhibitors of human tyrosyl-DNA phosphodiesterase 1 (TDP1): qHTS in cells in absence of CPT | DT40 Tdp1-/- hTDP1 cells, no CPT, ATP luminescence, 48 h | 420,000 tested, 15% active | Potency, µM (titrated, usually from 46.2 µM), for the others: top-dose activity change, negative = growth inhibition, most hits filed as inhibitors; further: potency means the concentration at half of the fitted maximal effect; nearly all actives have a fitted effect of over 55% in size
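Growth kinetics read by CellTiter-Glo luminescence after ≥48 hr at 37 °C. Cells: DT40 Tdp1-/- stably carrying human TDP1, 400 per well, compound exposure in the absence of CPT (DMSO vehicle).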
DT40 TDP1 CPT: qHTS for Inhibitors of human tyrosyl-DNA phosphodiesterase 1 (TDP1): qHTS in cells in presence of CPT | chicken DT40 Tdp1-/-;hTDP1 cells + 20 nM CPT, ATP luminescence, 48 h | Potency, µM (titrated, usually from 46.2 µM), inactives show at the top dose activity change, negative = growth inhibition, hits mostly inhibitors | 420,000 tested, 12% active; further: potency means the concentration at half of the fitted maximal effect; nearly all actives have a fitted effect of over 55% in size
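Chicken DT40 Tdp1-/- cells stably complemented with human TDP1 were seeded at 400 cells/well in medium containing 20 nM camptothecin, exposed to pin-transferred compounds, and grown at 37 °C for at least 48 hr. Viability was read as ATP luminescence.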
HT1080-NT tox: qHTS for induction of synthetic lethality in tumor cells producing 2HG: qHTS for the HT-1080-NT fibrosarcoma cell line | Potency, µM (titrated, usually from 46.1 µM), for inactives: at the top dose activity, negative = less viability, actives largely listed as cytotoxic | 360,000 tested, 1.6% active | HT-1080-NT fibrosarcoma viability, CellTiter-Glo ATP luminescence, 48 h;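 further: NT is the 2HG producing partner of a matched IDH1 knockdown line; potency means the concentration at half of the fitted maximal effect; 0% = DMSO-treated cells and -100% = media-only wells without cells; nearly all actives have a fitted effect of over 55% in size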
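Compounds were tested in concentration-response format on HT-1080-NT cells for 48 hours at 37 degrees C. Cell viability came from CellTiter-Glo luminescence; curves were classified by r2, response magnitude and activity.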
HT1080 IDH1KD tx: qHTS for induction of synthetic lethality in tumor cells producing 2HG: qHTS for the HT-1080-IDH1KD cell line | Potency, µM (top dose mostly 46.1 µM), without a hit: at the top dose activity, negative = toxicity, usual class: cytotoxic | HT-1080 IDH1 knockdown viability, ATP luminescence, 48 h | 360,000 tested, 2% active | AID 686971, 2013;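 further: potency means the concentration at half of the fitted maximal effect; 0% = DMSO wells and -100% = cell-free medium wells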
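Cytotoxicity counter-line: IDH1KD HT-1080, 48 h, CellTiter-Glo. Curves classed by r2, magnitude and activity.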
IL-1B inflam inh: qHTS for Inhibitors of Inflammasome Signaling: IL-1-beta AlphaLISA Primary Screen; 360,000 tested, 4.7% active; THP-1 LPS/ATP IL-1B secretion, AlphaLISA, 16 h; active compounds read low; activity change, % at 57.5 µM; in the data active means activity change below about -50%; inconclusive means mostly about -30% to -49%
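THP-1 cells pretreated 1 hr with compounds (up to 57.5 uM final), then stimulated with LPS (250 ng/mL final) plus ATP (1.25 mM final); secreted IL-1B measured by AlphaLISA after 16 hr, decreased signal indicating inhibition.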
Active calls of the source: *; ? = inconclusive; / = no result shown; [ ] = dose if it differs, or a comment. This is a sample that favours compounds with a hit; in the whole collection about 19% have one here. Unless noted, the call rests on the fitted dose curve; in most records, active means well fitted curve in the direction sought with a large enough effect; inconclusive means small, poorly fitted or top-dose-only effect, or another doubt; inactive means no such curve, though single readings can be large; an effect the other way counts as inactive or inconclusive. Unless noted, on the % scale 0 is the no-effect control and ±100 the full control effect.

SMILES | DT40 TDP1 no CPT | DT40 TDP1 CPT | HT1080-NT tox | HT1080 IDH1KD tx | IL-1B inflam inh
O=C(Nc1ccc(S(=O)(=O)N2CCOCC2)cc1)c1ccc(Cl)cc1Cl | 20.6µM* | ? | -1.8% | -6.4% | -1.4
CCC(C)NC(=O)c1cc(Sc2cccc(Cl)c2)nc2ccccc12 (stereo unspecified) | 14.6µM* | 16.4µM* | / | / | /
COc1ccccc1NS(=O)(=O)c1ccc(-c2cnc(C3CC3)o2)cc1 | 0.92µM* | 0.731µM* | ? | 0.731µM* | 26.5
CC(C)(C)NC(=O)C(c1cccc2ccccc12)n1c(=O)c(-c2ccccc2)nc2ccccc21 (stereo unspecified) | 0.13µM* | 20.6µM* | -19.7% | -0.9% | 17.0
Cc1ccc(N2C(=O)c3cccc4c(N)ccc(c34)C2=O)c2cccnc12 | 0.0206µM* | 0.0082µM* | 0.0206µM* | 0.0073µM* | 150.5
CCCc1c(C(=O)NNc2ccccc2OC)cnn1-c1ccccc1 | -18.5% | -19.0% | -10.5% | -9.1% | -52.2*
O=C(CSc1nnc(CNC(=O)c2c(F)cccc2F)o1)NCc1ccccc1Cl | -8.7% | -3.3% | -4.9% | -4.2% | -5.2
CCCCN(CCCC)c1ccc(/C=C2\C=Cc3ccccc32)cc1 | -24.0% | -20.8% | / | / | /
Cc1cc(S(=O)(=O)N2CCCC(N(C)CCc3ccccn3)C2)c(C)cc1Cl (stereo unspecified) | 20.6µM* | 20.6µM* | -11.6% | -5.1% | ?
COc1cc2c(NC3CCN(C(C)C)CC3)nc(N3CCCN(C)CC3)nc2cc1OCCCN1CCCC1 | 3.55µM* | 5.01µM* | / | / | /
N#Cc1cccc(NC(=O)N2CCCC3(CCN(C(=O)c4cccc(F)c4)CC3)C2)c1 | ? | -11.9% | / | / | /
O=C(CCNS(=O)(=O)c1ccccc1)N1CCC(Cc2ccccc2)CC1 | ? | ? | -18.0% | -13.8% | -50.1*
COCCCn1c(C)nnc1-c1cnn(-c2ccccc2)c1N | 10.0% | 0.3% | 0.3% | 0.3% | 7.4
C/C(=N\NC(=O)c1cc(-c2cccnc2)nc2ccccc12)c1ccccc1O | 3.66µM* | 4.61µM* | -11.5% | 9.2µM* | 63.1
OCCN(Cc1ccccc1)C(=S)Nc1ccc(Cl)cc1Cl | ? | ? | -18.9% | -21.5% | -56.0*
CCC1(CC)C(=O)C2=C3C1[C@H](C(=O)OC)CC(C(=O)OC)C[C@H]3[C@H]1C(=O)N(c3ccccc3)C(=O)[C@H]1[C@H]2C (stereo partly specified) | -3.3% | -9.8% | 1.2% | -5.7% | 8.6
Cc1ccc(N(CC(O)Cn2c3ccccc3c3ccccc32)S(C)(=O)=O)cc1 (stereo unspecified) | ? | -20.0% | ? | ? | -65.6*
COc1cccc(CC2(CO)CCN(C(=O)NCCc3ccccc3)CC2)c1 | -8.5% | -9.6% | 4.6% | 1.4% | -11.8
CC(C)NC(=O)CCCN1C(=O)c2ccccc2Sc2ncccc21 | 5.7% | -5.7% | -0.4% | 13.4% | -5.5
COC(=O)c1c(C)nn(-c2ccc(OC(F)(F)F)cc2)c1-c1snnc1C | 16.4µM* | ? | -5.7% | -3.2% | -3.0
CN(C)S(=O)(=O)c1ccc(C(=O)N2CCN(S(=O)(=O)c3ccc4c(c3)OCCO4)CC2)cc1 | -15.9% | ? | 1.2% | 4.5% | -9.5
Cn1cc(C(=O)Nc2ccc(F)c(Cl)c2)cn1 | ? | -16.0% | ? | 18.3% | -6.1
CC(C)c1cc(C(=O)NNC(=S)NCc2ccco2)c(O)c(C(C)C)c1 | ? | ? | ? | 16.4µM* | -54.2*
CCOC(=O)c1[nH]c(C)c(C(=O)OCc2ccccc2F)c1C | 9.2µM* | 6.51µM* | 11.6µM* | 9.2µM* | 18.6
Cc1ccc(C(=O)Nc2ccc(N3CCOCC3)cc2)cc1S(=O)(=O)N1CCCCC1 | ? | ? | 0.0% | -1.9% | 29.2
SMILES | DT40 TDP1 no CPT | DT40 TDP1 CPT | HT1080-NT tox | HT1080 IDH1KD tx | IL-1B inflam inh
COC(=O)c1c(-c2cccs2)csc1NC(=O)COc1ccc(C(C)(C)C)cc1 | 20.6µM* | 14.6µM* | / | / | /
CCN(CC)S(=O)(=O)c1ccc(C(=O)NC(C)(C)C)cc1 | 2.7% | -3.0% | -4.7% | 0.9% | -17.6
CCOC(=O)C1CCCN(C(=O)c2cc(-c3ccc(F)cc3)nc3ccccc23)C1 (stereo unspecified) | 14.6µM* | ? | ? | -8.6% | -13.6
COc1ccccc1C(=O)NC(=O)Nc1ccc(-n2nc(C(F)(F)F)cc2C(F)(F)F)cc1 | 14.6µM* | ? | / | / | /
CN1CCC(=NOc2ccc([N+](=O)[O-])cc2)CC1 | -29.9% | -8.6% | 0.5% | -3.8% | -23.5
O=C(CCCCn1c(=O)c2ccccc2n(Cc2ccccc2F)c1=O)NCc1ccccc1Cl | 5.17µM* | 8.2µM* | / | / | /
COc1cccc(S(=O)(=O)Nc2ccc(C(=O)N3CCCCCC3)cc2)c1 | ? | ? | -4.1% | -5.8% | -7.7
COc1ccc(NC(=O)Cc2c(C)n(C(=O)c3ccc(Cl)cc3)c3ccc(OC)cc23)cc1 | -28.7% | -10.3% | 4.9% | -1.0% | 26.7
O=C(CCc1ccccc1O)N/N=C/c1ccc(Sc2cccc3cccnc23)o1 | ? | ? | ? | -21.1% | -28.9
CCNc1nc(NCC)n2c(SCC(=O)Nc3ccc(CC)cc3)nnc2n1 | ? | 20.6µM* | 4.4% | 0.3% | -1.0
CC1CCCN(C(=O)C2CCN(S(=O)(=O)c3ccccc3)CC2)C1 (stereo unspecified) | -10.2% | 1.1% | -2.0% | -2.7% | 7.1
CCC1(c2ccc(F)cc2)NC(=O)N(CC(=O)Nc2ccc(N3CCCCC3)cc2)C1=O (stereo unspecified) | ? | -11.2% | -6.8% | -6.0% | 0.0
CCOc1ccc(CCNC(=O)c2nn(-c3ccc(OC)c(Cl)c3)c(=O)c3c2c2ccccc2n3C)cc1OCC | ? | -22.0% | / | / | /
FC(F)(F)c1cccc(NC(=S)NCc2ccccc2)c1 | 23.1µM* | 20.6µM* | ? | ? | -2.1
CCOC(=O)N1CCN(S(=O)(=O)c2ccc(C)cc2)C1c1ccc(OC)cc1 (stereo unspecified) | ? | ? | 5.7% | -16.4% | 2.7
O=C(/C=C/c1ccc(O)c(O)c1)OCCc1ccccc1 | 1.03µM* | 1.46µM* | ? | ? | -25.0
OC(CN1CCCCC1)CN(c1ccccc1)c1ccccc1 (stereo unspecified) | 25.9µM* | ? | -4.2% | -10.3% | -18.6
